FBPA Giardia inh – blocks Giardia fructose-bisphosphate aldolase activity | purified Giardia FBPA | Potency, µM (doses to about 59.6 µM), for the others: at the top dose activity, negative = inhibition, usual class: inhibitors | 290,000 compounds, 0.71% hits; further: potency means the concentration at half of the fitted maximal effect; on the % scale 0 is the no-effect control and ±100 the full control effect; nearly all actives have a fitted effect of over 55% in size
Target sequence (A8B2U2 whole entry, looked up): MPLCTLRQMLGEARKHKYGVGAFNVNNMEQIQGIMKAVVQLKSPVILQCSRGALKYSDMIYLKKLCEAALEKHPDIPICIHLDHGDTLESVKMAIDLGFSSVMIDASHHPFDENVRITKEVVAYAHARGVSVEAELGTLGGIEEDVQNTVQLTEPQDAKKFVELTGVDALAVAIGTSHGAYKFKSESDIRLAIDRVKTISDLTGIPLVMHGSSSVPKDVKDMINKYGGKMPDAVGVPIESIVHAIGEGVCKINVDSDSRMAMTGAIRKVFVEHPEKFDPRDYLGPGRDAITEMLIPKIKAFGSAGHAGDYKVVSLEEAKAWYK
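40 nM FBPA preincubated 10 min at RT with compound (up to 57.5 uM final), then substrate plus GAPDH/TPI/NAD/arsenate coupling and diaphorase/resazurin added. Fluorescence read after 20 min at RT, 525/598 nm.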
Shiga inhibitor – blocks Shiga toxin action in Vero cells | Vero cells, Shiga toxin protein synthesis inhibition reporter | 290,000 compounds, 9.2% hits | inhibition, % at 38.7 µM; in the data active means inhibition mostly above about 28%, no sharp cut-off; inactive means mostly below about 43%; further: 0% is about no effect
Tb PYK inh – T. brucei pyruvate kinase inhibition; AID 624173; TbPYK enzyme, Kinase-Glo Plus ATP luminescence, 45 min; 410,000 compounds, 0.12% hits; Potency, µM (titrated, usually from 76.8 µM), without a hit: at the highest dose activity, negative = inhibition, hits mostly inhibitors; further: potency means the concentration at half of the fitted maximal effect; on the % scale 0 is the no-effect control and ±100 the full control effect; nearly all actives have a fitted effect of over 50% in size
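Assay buffer: 50 mM TEA pH 7.2, 100 mM KCl, 10 mM MgCl2, 0.05% BSA, 0.01% Tween-20. Pyruvate kinase from T. brucei plus substrate met compound, then ADP (130 uM final). Luminescence was read post 45 min RT.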
Sm TGR inh – blocks Schistosoma mansoni thioredoxin glutathione reductase; Q962Y6; purified TGR, DTNB reduction, TNB absorbance 405 nm; Potency, µM (highest dose often 114 µM), inactives show at the highest dose activity change, negative = inhibition, actives largely listed as inhibitors; 360,000 compounds, 3% hits; AID 485364; further: potency means the concentration at half of the fitted maximal effect; on the % scale 0 is the no-effect control and ±100 the full control effect; nearly all actives have a fitted effect of over 60% in size
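Kinetic colorimetric format: TGR-catalysed, NADPH-driven DTNB reduction monitored via TNB absorbance. Enzyme dispensed at 20 nM; compound exposure 15 min at room temperature before reaction start.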
LmPK inh – LmPK (Leishmania mexicana) enzyme inhibition. Q27686. purified LmPK, Kinase-Glo ATP luminescence, 1 h. Potency, µM (top dose mostly 57.5 µM), inactives show at the highest dose activity change, negative = inhibition, actives largely listed as inhibitors. 290,000 compounds, 0.37% hits. AID 1721; further: potency means the concentration at half of the fitted maximal effect; on the % scale 0 is the no-effect control and ±100 the full control effect
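Pyruvate kinase activity monitored as ATP production (luciferase luminescence). Conditions: 0.1 nM enzyme, 0.5 mM PEP, 0.1 mM ADP, 1 h, RT; normalized against uninhibited and no-enzyme wells.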
CHX counter – counter-screen for Shiga toxin inhibitors: cycloheximide protein synthesis inhibition; cell reporter, cycloheximide protein synthesis inhibition counterscreen; max response, %; 300,000 compounds, 12% hits; AID 2314; in the data active means max response mostly above about 13%, no sharp cut-off; inactive means mostly below about 14%; further: read at 38.3 µM for the half of the compounds with a filed dose; 0% is about no effect
Starred values were filed as active, the others as inactive; ? = inconclusive; . = not tested or not shown; [ ] = dose if it differs, or a comment. This is one part of a sample in which hits are shown more often than they occur. Unless noted, the call rests on the fitted dose curve; in most records, active means well fitted curve in the direction sought with a large enough effect; inconclusive means small, poorly fitted or top-dose-only effect, or another doubt; inactive means no such curve, though single readings can be large; an effect the other way counts as inactive or inconclusive.

SMILES	FBPA Giardia inh	Shiga inhibitor	Tb PYK inh	Sm TGR inh	LmPK inh	CHX counter
COc1ccc(C(=O)/C=C/c2ccccc2)cc1	-2%	.	.	.	.	.
Cc1ccc(Nc2nc(C(=O)NCC3CCCO3)cs2)cc1 (centres undefined)	-3%	51*	7%	9%	5%	24*
CC(=O)[C@@]1(O)CC[C@H]2[C@H]3C[C@@H](C)C4=CC(=O)C=C[C@]4(C)[C@@]3(F)[C@@H](O)C[C@]21C	1%[21.7 µM]	.	-4%[33.2 µM]	.	.	.
O=C(c1cccc(C(=O)N2CCN(c3ncccn3)CC2)c1)N1CCN(c2ncccn2)CC1	-1%	-17	5%	14%	4%	-4
O=c1[nH][nH]c(=S)n1C1CCCCC1	20µM*	-14	2.5µM*	-18%	?	-1
Clc1ccccc1-c1nc(-c2ccncc2)no1	10%	97*	1%	0%	?	26*
Cc1cccc(-n2c(SCC(=O)Nc3ccccc3C)nc3c(oc4ccccc43)c2=O)c1	.	.	-6%	14%	.	.
O=C(Cc1cccs1)NCc1cccs1	4%	39	4%	-3%	0%	13
Cc1cc(=O)oc2cc(NC(=O)c3cccc(F)c3)ccc12	6%	20	-18%	1%	-10%	12
Cc1cc(C)c[n+](-c2[nH]c(=O)sc2/C=N/N=C(\[O-])c2cccnc2)c1	-11%	11	0%	-2%	0%	-5
O=c1oc(Cl)c(Cl)c2ccccc12	-3%	.	-5%	3.2µM*	.	.
CCCCC(=O)NC(N1CCCCC1)C(Cl)(Cl)Cl (centres undefined)	-24%	-13	?	11µM*	1%	-4
C/C=C\C=C/C(=O)Nc1cccc(C2=NOC3(C2)C[C@@H](C(N)=O)N(C(=O)C2(C)CC2)C3)c1 (some centres undefined)	-12%	-9	-30%	1.8µM*	3%	1
CCOc1cc(CNC(=O)c2ccc(Cn3c(=O)c4cccn4c4cccnc43)cc2)ccc1OC	.	.	1%	3%	.	.
CC(C)CN(C(=O)c1cccc(S(=O)(=O)N2CCN(C)CC2)c1)C1CCS(=O)(=O)C1 (centres undefined)	.	.	-5%	-15%	.	.
Cn1ccnc1SCC(=O)Nc1ccc2ccccc2c1	0%	48*	3%	4%	-5%	42*
O=C(Nc1cccnc1)c1cc(-c2ccc(Cl)c(Cl)c2)on1	8%	47*	-2%	-11%	2%	21*
Cc1cc(C)c2cc(C(=O)Nc3ccccc3)[nH]c2c1	-22%	72*	-12%	-11%	1%	42*
CCNc1ccc2c(Cl)cc(=O)oc2c1	-5%	22	14%	-2%	6%	19*
CCOC(=O)CN(C(=O)CSc1nnc(CNc2ccc(F)cc2)o1)c1ccccc1	-2%	-6	-15%	-2%	5%	22*
COc1ccc(-c2cc(-c3ccc(OC)cc3)[nH]n2)cc1	-7%	40	1%	9%[11.4 µM]	16%	35*
C=CCOn1c(=O)c(-c2ccc(OC)cc2)[n+]([O-])c2ccccc21	-4%	52	-8%	-5%	-3%	14*
O=C(CCSCCC(=O)NCc1ccco1)NCc1ccco1	11%	-5	?	?	-2%	-1
CCOC(=O)c1ccc(N2C(=O)CC(N3CCC(O)(c4ccc(Cl)cc4)CC3)C2=O)cc1 (centres undefined)	4%	-6	-2%	22µM*	0%	-2
CSc1nsc(SCC(=O)Nc2ccccn2)n1	-1%	42*	-6%	-5%	1%	23*
